Compound activity: PubChem, National Center for Advancing Translational Sciences (NCATS)
Only a selection was taken, and hits are over-represented in it overall.
PKM2 inhibitor: blocks activity of human pyruvate kinase M2. P14618. purified PKM2, ATP generation, Kinase-Glo luminescence. Potency, µM (highest dose often 57.5 µM), without a hit: top-dose activity change, negative = inhibition, actives largely listed as inhibitors. 0.058% of 260,000 active. AID 1634; active means well fitted inhibition curve with a large enough effect; further: nearly all actives have a fitted effect of over 60% in size
Target sequence (P14618 whole entry, looked up): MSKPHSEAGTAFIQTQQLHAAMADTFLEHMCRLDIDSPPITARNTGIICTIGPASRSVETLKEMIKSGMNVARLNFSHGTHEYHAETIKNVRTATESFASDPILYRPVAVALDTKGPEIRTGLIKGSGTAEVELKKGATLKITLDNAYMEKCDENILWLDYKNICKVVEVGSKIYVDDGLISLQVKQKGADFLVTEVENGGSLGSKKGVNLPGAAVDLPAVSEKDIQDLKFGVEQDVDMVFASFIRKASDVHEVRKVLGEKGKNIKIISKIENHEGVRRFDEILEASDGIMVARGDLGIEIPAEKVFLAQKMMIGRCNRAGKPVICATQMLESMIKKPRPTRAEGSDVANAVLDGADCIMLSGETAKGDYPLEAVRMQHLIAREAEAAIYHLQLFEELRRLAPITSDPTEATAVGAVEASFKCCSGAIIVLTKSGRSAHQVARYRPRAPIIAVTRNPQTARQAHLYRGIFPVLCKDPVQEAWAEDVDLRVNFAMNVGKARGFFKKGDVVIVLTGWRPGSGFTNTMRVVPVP
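Coupled luciferase luminescence (Kinase-Glo) detects ATP generated from 0.1 mM ADP and 0.5 mM PEP in imidazole buffer pH 7.2 with KCl, MgCl2; 1 h at room temperature. Enzyme at intermediate activity; normalized to uninhibited and no-enzyme controls.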
* = called active by the depositor. Potency means the concentration at half of the fitted maximal effect.

`COc1ccc(S(=O)(=O)N2CCN(C(=O)NCc3ccc(C)cc3)CC2)cc1` gave PKM2 inhibitor 62.8%.
Screening CCS(=O)(=O)N1Cc2ccccc2CC1C(=O)Nc1nnc(SCc2ccc(F)cc2)s1 (stereo not drawn) returned PKM2 inhibitor 38.3%.
`O=C1NC(=S)S/C1=C1\Sc2ccccc2N1CCCS(=O)(=O)O` gave PKM2 inhibitor 11.2µM*.
`Cc1ccc(C(=O)N2CCN(C(=O)c3ccc(C)cc3)C2)cc1` gave PKM2 inhibitor 70.4%.
Screening COc1ccccc1NS(=O)(=O)c1cc(C(=O)NCCC(C)C)ccc1F returned PKM2 inhibitor 118.0%.
Screening CCOC(=O)c1c(C)sc2c1N(C(C)=O)c1cc(Cl)ccc1S2 returned PKM2 inhibitor 78.1%.
`O=C(Nc1cccc(S(=O)(=O)N2CCOCC2)c1)c1cnccn1` gave PKM2 inhibitor 40.6%.
Screening O=C(CN1CCN(c2ccc(O)cc2)CC1)Nc1ccc2c(c1)OCCO2 returned PKM2 inhibitor 35.2%.
`Cc1ccc(-c2cc(C(=O)Nc3ccccc3C)c3ccccc3n2)o1` gave PKM2 inhibitor 43.0%.
O=[N+]([O-])c1cccnc1NCc1cccs1 was read as PKM2 inhibitor 36.9%.
For c1ccc2c(c1)Cc1cc3cc4c(cc3nc1-2)OCO4 the results were PKM2 inhibitor 8.91µM*.
`COc1ccc(C(=O)O/N=C(/C)c2cccs2)cc1` gave PKM2 inhibitor 14.1µM*.
Screening C(=C\c1nc2ccccc2[nH]1)/c1ccccc1 returned PKM2 inhibitor 14.1µM*.
Screening O=c1[nH]c(C(F)(F)F)nc2ccccc12 returned PKM2 inhibitor -23.1%.
`COc1ccc(NN=Nc2nc3c([nH]2)c(=O)n(C)c(=O)n3C)cc1` gave PKM2 inhibitor 30.3%.
O=C(COc1ccc(Cl)cc1Cl)NCC(=O)N/N=C/c1c[nH]c2ccccc12 was read as PKM2 inhibitor 46.7%.
For COc1cccc(CNc2ccc([N+](=O)[O-])cc2Cl)c1O the results were PKM2 inhibitor 43.7%.
`O=C(Nc1ccc(N2CCCCC2)cc1)c1ccccn1` gave PKM2 inhibitor 15.8µM*.
`CC1(C)NC(=O)N(CC(=O)Nc2cc(S(=O)(=O)N3CCOCC3)ccc2N2CCOCC2)C1=O` gave PKM2 inhibitor 36.6%.
COc1ccc(-c2nc(NC(=O)c3[nH]c(C)c(C(C)=O)c3C)sc2C)cc1 was read as PKM2 inhibitor 79.4%.
For CC(CCc1ccco1)NC(=O)Cn1ncc2c1-c1ccccc1OC2 (stereo not drawn) the results were PKM2 inhibitor 39.1%.
CC(C)c1ccc2oc3nc(N)c(C(=O)O)cc3c(=O)c2c1 was read as PKM2 inhibitor 14.1µM*.
`CC(=O)CC1(OC(C)=O)C(=O)N(C)c2ccccc21` (stereo not drawn) gave PKM2 inhibitor 34.3%.
Screening COc1ccc(S(=O)(=O)NCC2CCCN(C(=O)c3ccccc3)C2)cc1 (stereo not drawn) returned PKM2 inhibitor 64.1%.
`CCN1CCN(S(=O)(=O)c2ccc(Cl)c(C(=O)NC(C)(C)C)c2)CC1` gave PKM2 inhibitor 36.3%.
Screening COc1ccc(C2CC(c3ccccc3OC(C)=O)=NN2C(C)=O)cc1 (stereo not drawn) returned PKM2 inhibitor 42.7%.
Screening CC(=O)Nc1ccc(C(=O)OCc2ccccc2Br)cc1 returned PKM2 inhibitor 1.5%.
Screening Cc1ccc(S(=O)(=O)Nc2cc(C)c(O)c(Sc3n[nH]c(C)n3)c2)cc1 returned PKM2 inhibitor 31.9%.
For CSc1sc(C(=O)NN)c2c1C1(CCC2)SCCS1 the results were PKM2 inhibitor 35.5%.
Screening COc1ccc(S(=O)(=O)c2ccc(OC)cc2)cc1 returned PKM2 inhibitor 45.2%.
Screening Cc1nc2sccn2c(=O)c1S(=O)(=O)Nc1cccc(Cl)c1C returned PKM2 inhibitor 76.7%.
Screening COc1ccc2nc(NC(=O)c3ccoc3C)sc2c1 returned PKM2 inhibitor 15.8µM*.
Screening O=C1CNC(=S)N1CCc1ccc(O)c(O)c1 returned PKM2 inhibitor 45.4%.
`COc1cccc(CNC(=O)C2CCN(S(=O)(=O)c3ccc4c(c3)OCCO4)CC2)c1` gave PKM2 inhibitor 64.1%.
Screening CCc1cccc(C)c1N=Cc1c(O)c2ccccc2oc1=O returned PKM2 inhibitor 58.3%.
Screening Cc1cc(N(CCO)CCO)ccc1C(c1ccc(N(CCO)CCO)cc1C)c1ccccc1Cl returned PKM2 inhibitor 32.3%.
`CCOc1ccc2nc(/N=C/c3c(C)[nH]n(-c4ccc(C)cc4)c3=O)sc2c1` gave PKM2 inhibitor 12.6µM*.
For NS(=O)(=O)c1ccc2c(c1)oc(=O)c1cc(S(N)(=O)=O)ccc12 the results were PKM2 inhibitor 160.3%.
FC(F)(F)c1ccccc1NC(=S)NC1CCN(Cc2ccccc2)CC1 was read as PKM2 inhibitor 30.2%.
For Cc1ccccc1-n1nnnc1SCc1cc(=O)n2ccsc2n1 the results were PKM2 inhibitor 112.5%.
O=C(Nc1ccccc1C(=O)N/N=C/c1ccncc1)c1ccccc1 was read as PKM2 inhibitor 14.1µM*.
O=C(NCc1ccco1)c1cc2ccc(O)cc2oc1=O was read as PKM2 inhibitor 11.2µM*.
`c1coc(-c2nc3ccccc3nc2-c2ccco2)c1` gave PKM2 inhibitor 30.3%.
Screening CS(=O)(=O)c1ccc(C(=O)NCCN2C(=O)S/C(=C\c3cccnc3)C2=O)cc1[N+](=O)[O-] returned PKM2 inhibitor 56.8%.
COc1ccc(-c2ccc(=O)n(CC(=O)Nc3cccc(O)c3)n2)cc1OC was read as PKM2 inhibitor 52.7%.
Screening Cc1cc(C)cc(NC(=O)Nc2ccc(N3CCCCC3)cc2)c1 returned PKM2 inhibitor 45.5%.
For O=S(=O)(NNc1ccc(F)cc1F)c1cccc(Cl)c1 the results were PKM2 inhibitor 50.5%.
`Cc1ccc(Nc2cc(C)c3c(O)cccc3n2)cc1C` gave PKM2 inhibitor 3.0%.
For O=S(=O)(c1ccc(F)cc1)N1CCN(Cc2ccccn2)CC1 the results were PKM2 inhibitor 32.3%.
Screening COc1ccccc1C(CCN(Cc1ccccc1)C(C)=O)c1ccco1 (stereo not drawn) returned PKM2 inhibitor 42.7%.
Screening Cc1c(Br)cc(C(=O)NCc2ccco2)c(C)c1C returned PKM2 inhibitor 30.6%.
O=C(Nc1ccccn1)c1onc2c1CCCC2 was read as PKM2 inhibitor 14.1µM*.
`Cc1ccc(-c2nc(-c3ccccn3)no2)cc1` gave PKM2 inhibitor 10µM*.
Cc1cc(C)c(S(=O)(=O)N(C)CC(=O)NCc2ccncc2)c(C)c1 was read as PKM2 inhibitor 56.4%.
For c1ccc(-c2nc(-c3ccco3)cs2)nc1 the results were PKM2 inhibitor 41.3%.
`O=C(COc1ccc(Cl)cc1Cl)NC(=S)Nc1ccc(CN2CCOCC2)cc1` gave PKM2 inhibitor 36.1%.
`Cc1ccc(Nc2c(-c3ccc(C)o3)nc3ncccn23)cc1` gave PKM2 inhibitor 56.8%.
Screening COC(=O)C(CC(=O)c1ccc(Br)cc1)n1ccnc1 (stereo not drawn) returned PKM2 inhibitor 51.2%.
COc1ccc(C(=O)NCc2oc(-c3ccccc3)cc2C(=O)O)cc1 was read as PKM2 inhibitor 39.3%.
Screening CCCC(=O)Nc1ccc(Cl)c(NC(=O)c2cccc(OC)c2)c1 returned PKM2 inhibitor 1.3%.
`Cc1ccc(CNC(=O)[C@H](C)[C@H]2C[C@]2(C)[C@H](NC(=O)OCc2ccccc2)c2ccccc2)o1` gave PKM2 inhibitor 42.8%.
`Cc1ccc(NC(=O)COC(=O)CNC(=O)c2ccc3ccccc3c2)c([N+](=O)[O-])c1` gave PKM2 inhibitor 32.7%.
